Test results reported in PubChem BioAssay (Tox21).
Several values for one entry are separate records, joined by “and”; a condition that tells them apart may be missing. Equal values may be shown once. Inconclusive results are not listed. The source holds several records for some structures; these can differ, active in one and inactive in another. Activity calls are given as the source filed them. The call rests on the fitted dose curve; in most records, active means well fitted activation curve with a large enough effect in the repeat runs; inconclusive means weak or mixed curves; inactive means flat fitted curve, though single readings scatter. Starred links: 1 amine or outer side, 2 acyl side, 3 side chain; linkers in the order of their positions; H or OH if unused. Positions of bridges follow the written chain, without caps; N, C: chain ends. Non-standard residues stand in square brackets, D forms with d. Residues, ends and D or L forms follow the SMILES beside them. Chains are numbered I, II in the order given. Actinocin(9to1) = Cc1c2oc3c(C)ccc(C(=O)[*:1])c3nc-2c(C(=O)[*:2])c(N)c1=O; NMeV = CN[C@H](C(=O)O)C(C)C; Sar = CNCC(=O)O

assay: A CellTox Green Cytotoxicity Assay to monitor cytotoxicity in HepG2 cells - 8 hour (AID 1224890); conditions: CellTox Green fluorescence; series mostly up to 76.8 µM; cytotoxicity increase: at the top concentration; further: nearly all actives have a fitted effect of over 45% in size
Excerpt: National Center for Advancing Translational Sciences [NCATS]
NIH Chemical Genomics Center [NCGC]
U.S. Environmental Protection Agency [EPA]
National Institutes of Environmental Health Sciences [NIEHS]
National Toxicology Program [NTP]
Cell-based models are critical for drug discovery. Determining the natural cytotoxic effects resulting from test compounds is an essential research activity. A CellTox Green Cytotoxicity Assay to monitor cytotoxicity in real time of continues cell culture during 40 hours of the compound treatment was used to screen Tox21 10K library compounds in HepG2 cells. CellTox Green Cytotoxicity Assay is a nonlytic, homogeneous, biofluorescent method to measure cytotoxicity in cell culture after experimental manipulation. The assay system uses a proprietary asymmetric cyanine dye that is excluded from viable cells but preferentially stains the dead cell's DNA. […] Viable cells produce no appreciable increases in fluorescence. Therefore, the fluorescence signal produced by the binding interaction with dead cell DNA is proportional to cytotoxicity.
The mixture of HepG2 cell suspension and reagents were dispensed at 600cells/6 ul/well in 1536-well tissue culture treated black solid bottom plates using a Multidrop dispenser. After the assay plates were incubated at a 37 C/5% CO2 incubator for 5 hours, 23 nL of compounds dissolved in DMSO, positive and negative controls was transferred to the assay plate by a pintool work station. The plates were incubated at 37 C for 40 hours. The fluorescence intensity were measured at 0h, 8h, 16h, 24h, 32h and 40h time points using ViewLux plate reader during compound treatment.
On the % scale 0 is the no-effect control and ±100 the full control effect; potency means the concentration at half of the fitted maximal effect.

| Compound | Potency | cytotoxicity increase |
| --- | --- | --- |
| CCOc1ccc2c(c1)C(C)=CC(C)(C)N2 | inactive |  |
| Cc1c2oc3c(C)ccc(C(=O)N[C@@H]4C(=O)N[C@H](C(C)C)C(=O)N5CCC[C@H]5C(=O)N(C)CC(=O)N(C)[C@@H](C(C)C)C(=O)O[C@@H]4C)c3nc-2c(C(=O)N[C@@H]2C(=O)N[C@H](C(C)C)C(=O)N3CCC[C@H]3C(=O)N(C)CC(=O)N(C)[C@@H](C(C)C)C(=O)O[C@@H]2C)c(N)c1=O (I: T[dV]P[Sar][NMeV] / II: T[dV]P[Sar][NMeV]; ester I:1-I:C, II:1-II:C; linker I:N-II:N via Actinocin(9to1)) | inactive |  |
| C=CS(=O)(=O)O |  | -7.94% (inactive) |
| c1ccc2c(c1)CCCC2C1=NCCN1 (stereo not given) |  | -6.03% [at 35.3 µM] (inactive) |
| O=C1Nc2ccccc2C1(c1ccc(O)cc1)c1ccc(O)cc1 | inactive |  |
| CC(=O)O[C@]1(C(C)=O)CC[C@H]2[C@@H]3C[C@H](C)C4=CC(=O)CC[C@]4(C)[C@H]3CC[C@@]21C |  | -17.4% (inactive) |
| CC(C)(C)NCC(O)COc1ccccc1OCC1CCCO1 (stereo not given) |  | -0.192% [at 35.3 µM] (inactive) |
| CCN(CC)CCOc1ccc(/C(=C(\Cl)c2ccccc2)c2ccccc2)cc1 | 35.4 µM (active) and 21.3 µM (active) |  |
| CC[C@@H](N)CO |  | -8.32% (inactive) |
| CCCCCCCCCCCCCCCCCl |  | 3.53% [at 15.8 µM] (inactive) |
| Cc1cccc2n[nH]nc12 | inactive and 43.6 µM (active) |  |
| O=C(O)CCc1ccccc1 |  | -7.97% (inactive) |
| CC(C)(c1ccccc1)c1ccc(Nc2ccc(C(C)(C)c3ccccc3)cc2)cc1 | inactive |  |
| COc1ccc(CCN(C)CCCC(C#N)(c2ccc(OC)c(OC)c2)C(C)C)cc1OC (stereo not given) | inactive |  |
| NC(N)=Nc1nc(CSCC/C(N)=N/S(N)(=O)=O)cs1 | inactive |  |
| c1ccc2n[nH]nc2c1 | inactive |  |
| CN(C)c1ccc2nc3ccc(=[N+](C)C)cc-3sc2c1 | inactive |  |
| Nc1cc(Cl)c(-c2cc(Cl)c(N)cc2Cl)cc1Cl |  | -0.501% (inactive) |
| O=C(O)c1cccc(C(=O)O)c1 | inactive |  |
| O=C(O)CP(=O)(O)O |  | 0.245% [at 35.3 µM] (inactive) |

| Compound | Potency | cytotoxicity increase |
| --- | --- | --- |
| CCN1CCCC1CNC(=O)c1cc(S(=O)(=O)CC)c(N)cc1OC (stereo not given) |  | 5.83% [at 35.3 µM] (inactive) |
| O | inactive |  |
| CCC(CO)(CO)COCC(CC)(CO)CO |  | -4.41% (inactive) |
| COC(=O)[C@H]1[C@H]2C[C@@H]3c4[nH]c5cc(OC)ccc5c4CCN3C[C@H]2C[C@@H](OC(=O)c2cc(OC)c(OC)c(OC)c2)[C@@H]1OC | inactive |  |
| COc1cc(C(=S)N2CCOCC2)ccc1O |  | -15.3% [at 35.3 µM] (inactive) |
| CN(C)c1ccc(C(=C2C=CC(=[N+](C)C)C=C2)c2ccccc2)cc1 | 21.9 µM (active) and 8.49 µM (active) |  |
| Cc1cccc([N+](=O)[O-])c1C(=O)O |  | -0.73% (inactive) |
| CCCN[C@H]1CCc2nc(N)sc2C1 | inactive |  |
| [Cl][In]([Cl])[Cl] | inactive |  |
| CC(C(O)c1ccc(O)cc1)N1CCC(Cc2ccccc2)CC1 (stereo not given) |  | 2.98% [at 35.3 µM] (inactive) |
| CC(=O)OCC1=C(C(=O)O)N2C(=O)[C@@H](NC(=O)Cc3cccs3)[C@H]2SC1 |  | -6.11% [at 35.3 µM] (inactive) |
| Cc1cccc(O)c1C |  | 3.76% (inactive) |
| NC(=Nc1ccccc1)Nc1ccccc1 |  | -2.56% [at 35.3 µM] (inactive) |
| CCc1ccc(C(c2ccc(CC)cc2)C(Cl)Cl)cc1 |  | 8.72% (inactive) |
| CC(=O)CC(=O)Nc1ccc2[nH]c(=O)[nH]c2c1 |  | -14.7% (inactive) |
| CCC[C@H](N[C@@H](C)C(=O)N1[C@H](C(=O)O)C[C@@H]2CCCC[C@@H]21)C(=O)OCC | inactive |  |
| CCCCCC(=O)O[C@]1(C(C)=O)CC[C@H]2[C@@H]3CCC4=CC(=O)CC[C@]4(C)[C@H]3CC[C@@]21C | inactive |  |
| CCCC(=O)c1ccccc1 |  | -0.174% (inactive) |
| NCCCCCC(=O)O |  | -18.2% [at 35.3 µM] (inactive) |
| CC(C)(C)c1ccccc1 |  | -2.75% (inactive) |
